High-throughput results: PubChem BioAssay, several laboratories
The list is not random: actives were taken first. Their share in the collection is about 0.96%.
sdo1 growth: compounds rescuing growth of sdo1-depleted yeast, bone marrow failure model | z-score at 10 µM | S. cerevisiae sdo1-depleted JHY4D growth rescue, OD600 30 h; active compounds read high; pdr5 snq2 efflux-pump mutant strain | 140,000 compounds, 0.21% hits;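 active means z-score above 3 at both the 24 hr and the 30 hr optical density reads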;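 further: z-score against mean and SD of all compound wells on the same plate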
F-actin modifier: modifiers of cytoskeleton assembly. HUVEC TNFa F-actin phalloidin imaging, high content. inhibition, % at 2 µM. 91,000 compounds, 0.18% hits;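 active means inhibition above the batch mean plus 3 SD and confirmed as a hit by visual image inspection, cut at about 30% in these data, passing the limit was not always enough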
sEH inhibitor: blocks human soluble epoxide hydrolase activity; AID 707; recombinant human sEH enzymatic activity assay; P34913; inhibition, % at 2 µM; 91,000 compounds, 0.34% hits; in the data active means inhibition above about 80%
Target sequence (P34913 whole entry, looked up): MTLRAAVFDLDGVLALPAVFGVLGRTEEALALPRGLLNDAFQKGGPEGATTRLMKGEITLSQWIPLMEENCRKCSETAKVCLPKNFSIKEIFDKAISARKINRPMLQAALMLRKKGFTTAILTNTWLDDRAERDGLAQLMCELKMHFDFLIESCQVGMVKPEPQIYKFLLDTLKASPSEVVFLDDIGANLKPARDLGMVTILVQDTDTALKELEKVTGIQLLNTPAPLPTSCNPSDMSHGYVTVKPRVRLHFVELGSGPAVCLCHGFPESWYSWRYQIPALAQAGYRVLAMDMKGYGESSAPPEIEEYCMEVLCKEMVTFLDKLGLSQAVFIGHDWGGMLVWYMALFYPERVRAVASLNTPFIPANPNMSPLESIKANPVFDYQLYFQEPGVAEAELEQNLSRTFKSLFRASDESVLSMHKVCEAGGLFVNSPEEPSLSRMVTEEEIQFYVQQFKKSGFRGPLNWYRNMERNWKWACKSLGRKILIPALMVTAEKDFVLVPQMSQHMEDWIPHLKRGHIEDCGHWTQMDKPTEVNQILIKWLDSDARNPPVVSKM
E-sel TNF inh: blocks E-selectin expression induced by TNF alpha. HUVEC TNFa-induced E-selectin immunofluorescence, high content. inhibition, % at 2 µM. 120,000 compounds, 0.71% hits;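 active means inhibition above the batch mean plus 3 SD, and confirmed as a hit on visual image review, cut at about 43% in these data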;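 further: 0% = TNF-stimulated DMSO wells and 100% = unstimulated control wells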
Phagocyt inh: macrophage phagocytosis inhibition; J774A.1 macrophage IgG-bead phagocytosis, imaging; inhibition, % at 5 µM; 110,000 compounds, 0.07% hits; AID 1029;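 active means inhibition above the mean of the plate negative controls plus 5 SD, cut at about 13% in these data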;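 further: phagocytic index as fraction of beads internalized from green versus red external bead signal; plate controls were DMSO negative control for no effect and cytochalasin-D positive control for full effect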
sEH act: increases human soluble epoxide hydrolase activity. P34913. purified human sEH enzymatic activity, activator screen. activation, % at 2 µM. 91,000 compounds, 0.04% hits. AID 717; in the data active means activation above about 37%
An asterisk follows results filed as active.

How did COc1ccc(OC)c(NC(=O)C(=O)NNC(=O)c2cccs2)c1 do in these assays?
sdo1 growth: 0.31; E-sel TNF inh: -11.2; Phagocyt inh: -7.1

Results for CCOC(=O)N1CCC(NC(=O)C2CCN(S(=O)(=O)c3cccs3)CC2)CC1 ?
sdo1 growth: 0.4; F-actin modifier: 4.4; sEH inhibitor: -2.8; E-sel TNF inh: 8.1; Phagocyt inh: 43.7*; sEH act: 4.2

What do the screens show for `COc1ccccc1C(=O)NC(CCSC)C(=O)OCC(=O)NC(=O)NCc1ccco1` (stereo unspecified)?
sdo1 growth: -0.43; E-sel TNF inh: 96.9*; Phagocyt inh: 1.6

What do the screens show for `NC(=O)c1ncc(C(F)(F)F)cc1Oc1cccnc1`?
E-sel TNF inh: -27.1

How did O=C(C1Cc2ccccc2CN1S(=O)(=O)c1cccs1)N1CCCCC1 (stereo unspecified) do in these assays?
sdo1 growth: -0.03; F-actin modifier: -27.8; sEH inhibitor: -9.4; E-sel TNF inh: 6.7; Phagocyt inh: 1.0; sEH act: 7.1

How did FC(F)(F)c1cnc2c(-c3ccccc3)n[nH]c2c1 do in these assays?
E-sel TNF inh: 67.8*

What do the screens show for `Cn1c(SCC(=O)N2CCOCC2)nnc1-c1cccc(NC(=O)c2ccccc2)c1`?
sdo1 growth: 0.81; F-actin modifier: 17.6; sEH inhibitor: -2.9; E-sel TNF inh: 63.8*; Phagocyt inh: -0.2; sEH act: 1.6

What do the screens show for `O=C(O)CN1C(=O)C2(OCCCO2)c2ccccc21`?
sdo1 growth: 0.65; F-actin modifier: -8.0; sEH inhibitor: -6.1; E-sel TNF inh: -2.1; Phagocyt inh: -0.6; sEH act: 7.5

Results for CCCOc1cccc(/C=N/NC(=O)c2csc(C)c2C)c1 ?
sdo1 growth: -1.13; F-actin modifier: 8.1; sEH inhibitor: 86.4*; E-sel TNF inh: 13.0; Phagocyt inh: 1.1; sEH act: -86.2

How did O=C(c1cccc(F)c1)N1CCN(C(=O)c2cc3ncc(Br)cn3n2)CC1 do in these assays?
sdo1 growth: 1.06; sEH inhibitor: -4.9; E-sel TNF inh: -6.9; Phagocyt inh: 1.5; sEH act: 3.0

How did O=C(NNc1nc2ccccc2s1)Nc1ccccc1 do in these assays?
sdo1 growth: 1.4; E-sel TNF inh: 62.3*; Phagocyt inh: 0.2

Results for COc1ccc(Cl)cc1S(=O)(=O)N1CCN(Cc2ccc3c(c2)OCO3)CC1 ?
sdo1 growth: -1.82; F-actin modifier: -20.3; sEH inhibitor: -7.2; E-sel TNF inh: 14.2; Phagocyt inh: -2.0; sEH act: 6.4

How did CC(C)C(=O)Nc1ccc(-c2nc3cccnc3o2)cc1 do in these assays?
sdo1 growth: -0.29; sEH inhibitor: -15.3; E-sel TNF inh: 83.7*; Phagocyt inh: -0.9; sEH act: 13.7

Results for CC(C)Nc1nnc(SC(C)C(=O)NCc2ccc3c(c2)OCO3)s1 (stereo unspecified) ?
E-sel TNF inh: 14.4

Results for OC(c1ccc2c(c1)OCO2)c1nccc2ccccc12 (stereo unspecified) ?
sdo1 growth: -1.24; F-actin modifier: 16.7; sEH inhibitor: 1.0; E-sel TNF inh: 71.5*; Phagocyt inh: -0.7; sEH act: -2.2

Results for O=S(=O)(/C(=C/c1ccc(C(F)(F)F)cc1)c1nc2ccccc2[nH]1)c1ccccc1 ?
sdo1 growth: -1.39; E-sel TNF inh: 98.9*

What do the screens show for `CCC(=O)Nc1nnc(-c2ccccn2)o1`?
sdo1 growth: 0.21; E-sel TNF inh: 68.0*; Phagocyt inh: 4.1

How did Cc1cc(-c2ccccc2)nc(N2CCC(C(=O)NCc3ccccc3Cl)CC2)n1 do in these assays?
sdo1 growth: 0.03; F-actin modifier: -13.7; sEH inhibitor: 82.5*; E-sel TNF inh: 17.9; sEH act: -81.6

What do the screens show for `Cc1ccc(C(=O)NCc2ccco2)cc1S(=O)(=O)N1CCCCC1`?
sdo1 growth: -0.11; F-actin modifier: -12.4; sEH inhibitor: 7.8; Phagocyt inh: -1.1; sEH act: -6.5

Results for Cc1ccc(C2(O)CN(c3ccccc3C)C3=[N+]2CCS3)cc1 (stereo unspecified) ?
sdo1 growth: -0.36; E-sel TNF inh: 63.7*; Phagocyt inh: -12.1

What do the screens show for `CCOc1ccc(OCC)c(NC(=O)CN2CCN(c3cccc(C)c3)CC2)c1`?
sdo1 growth: -0.46; E-sel TNF inh: 95.5*

What do the screens show for `O=C(CCc1ccccc1)Nc1ncn[nH]1`?
sdo1 growth: 0.42; sEH inhibitor: -4.9; sEH act: 6.9

Results for Cc1ccc(CNc2ccc(S(=O)(=O)N3CCOCC3)cc2[N+](=O)[O-])cc1 ?
sdo1 growth: -0.94; E-sel TNF inh: 75.8*; Phagocyt inh: -8.9

How did CCn1nnc(-c2ccccc2NS(=O)(=O)c2ccc(S(=O)(=O)N(C)C3CCCCC3)cc2)n1 do in these assays?
sdo1 growth: -1.28; F-actin modifier: 8.1; sEH inhibitor: 14.6; E-sel TNF inh: 4.7; Phagocyt inh: -0.6; sEH act: -15.6

How did CCCC(=O)C1=C(O)C(C(=O)OC)C(C)(C)CC1=Nc1ccc(OC)cc1 (stereo unspecified) do in these assays?
E-sel TNF inh: -15.2

What do the screens show for `CS(=O)(=O)N1CCCC(C(=O)NC2CCCCCCC2)C1` (stereo unspecified)?
sdo1 growth: 0.66; E-sel TNF inh: -23.3; Phagocyt inh: -0.4

What do the screens show for `Cc1ccc(CNC(=O)CCc2nc3ccccc3c(=O)[nH]2)cc1`?
sdo1 growth: 0.4; E-sel TNF inh: 62.0*; Phagocyt inh: 0.7

How did CN(C)/C=C1\C(=O)ON=C1c1ccccc1 do in these assays?
E-sel TNF inh: 9.7

How did CCOc1ccc(NC(=O)c2ccc(F)c(S(=O)(=O)N3CCN(c4ccccn4)CC3)c2)cc1 do in these assays?
sdo1 growth: -1.41; F-actin modifier: 9.1; sEH inhibitor: 85.9*; Phagocyt inh: -3.0; sEH act: -85.8

How did CC/C(=N\O)c1c(O)c2c(n(-c3ccccc3)c1=O)CCCC2 do in these assays?
sdo1 growth: -0.19; E-sel TNF inh: -6.2; Phagocyt inh: -4.2

Results for Cc1cc(-c2c(C)[nH]n(-c3ccccc3)c2=O)n(-c2ccccc2)n1 ?
sdo1 growth: -0.02; F-actin modifier: 14.4; sEH inhibitor: 1.6; E-sel TNF inh: 100.0*; Phagocyt inh: -1.2; sEH act: -1.9

How did Cc1ccc(O)c(-c2cc(C(=O)Nc3ccc(S(=O)(=O)N4CC(C)OC(C)C4)cc3)[nH]n2)c1 (stereo unspecified) do in these assays?
sdo1 growth: 0.53; F-actin modifier: -17.1; sEH inhibitor: -2.2; E-sel TNF inh: -13.1; Phagocyt inh: -0.5; sEH act: 2.7

What do the screens show for `CCOC(=O)C1CCCN(c2ncnc3c2cnn3-c2ccc(Cl)cc2)C1` (stereo unspecified)?
sdo1 growth: 0.1; sEH inhibitor: -4.1; E-sel TNF inh: 62.8*; Phagocyt inh: 0.8; sEH act: 5.1

How did Cc1cc(C)c(NC(=O)CSc2nnc(SCC(=O)Nc3c(C)cc(C)cc3C)n2N)c(C)c1 do in these assays?
sdo1 growth: 4.97; sEH inhibitor: -0.5; E-sel TNF inh: -26.0; Phagocyt inh: -1.8; sEH act: -2.4

How did Cc1ccc(C)c(N(CC(=O)NCCSCc2ccco2)S(C)(=O)=O)c1 do in these assays?
sdo1 growth: -0.31; F-actin modifier: 18.0; sEH inhibitor: -13.7; E-sel TNF inh: 62.6*; Phagocyt inh: 1.6; sEH act: 13.1
